The panel holds about 83,000 compounds, 20% with a hit somewhere; the sample as a whole holds those more often.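 Growth was measured after 48 h exposure to one concentration of compound in 96-well plates. Values under 10 count as active.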 A number with no mark means an inactive call. Active and inactive are the calls of the source.

The experiment concerns NCI-H460 lung. In words: NCI-60 one-dose screen, 48 h (100 = growth as untreated, 0 = no growth, -100 = all killed). The settings on record: 10 µM unless noted.
In the case of `C=C(C)[C@@H]1CC[C@]2(CNCCO)CC[C@]3(C)[C@H](CC[C@@H]4[C@@]5(C)CCC(N)[C@@](C)(CO)[C@@H]5CC[C@]43C)[C@@H]12` (some centres undefined), the growth is -56.4% (active).

In the case of `O=S(=O)(NCCNc1cc(-c2c(-c3cccc(O)c3)nc3sccn23)ccn1)c1ccc(Cl)cc1`, the growth is 58.3%.

As for `CC(C)(C)Nc1c(-c2c3ccccc3cc3ccccc23)nc2ccccn12`, the growth is 77%.

With `CN(C)CCOC(=O)Nc1ccc(Cl)cc1`, the growth is 106%.

Regarding `CCOc1ccc(-c2nc3ccc(-c4nc5ccc(N6CCN(C)CC6)cc5[nH]4)cc3[nH]2)cc1OCC`, the growth is 17.2%.

`N[C@H]1CCC[C@@H]1NCCCCN1C(=O)c2cccc3cccc(c23)C1=O`: the growth was 39.4%.

For `COc1ccc(/C=C(\C#N)n2nnc3cc(F)c(F)cc32)c(OC)c1OC`, the growth was 71.4%.

As to `COc1cc2ccccc2cc1C(=O)NC(=S)Nc1ccc(-c2nc3ccccc3[nH]2)cc1`, the growth is 69.1%.

As to `Cc1ccc(/C=C(\C#N)n2nnc3cc(Cl)c(Cl)cc32)cc1`, the growth was 12.8%.

`CC(C)(O)c1cccc(F)c1`: the growth was 112%.

Turning to `O=C1Nc2ccc(Cl)cc2/C1=N/N=C/c1c[nH]c2ccccc12`, the growth is 72%.

Regarding `N#Cc1c(-c2ccccc2)nc(SCC2CO2)nc1N1CCOCC1` (centres undefined), the growth was 67.6%.

`COc1cc2c(cc1OC)-c1ccc3cc4c(cc3c1N(CCCN(C)C)C2)OCO4`: the growth is 14.6%.

In the case of `C=C1C(=O)O[C@H]2[C@H]1CC/C(Cn1cc(CNCCc3c[nH]c4ccc(Cl)cc34)nn1)=C\CC[C@@]1(C)O[C@@H]21`, the growth was 99%.

In the case of `C#CC[C@H](N)C(=O)O`, the growth was 104% [20 µM].

Regarding `O=C(Oc1ccc([N+](=O)[O-])cc1)c1ccc(CBr)cc1`, the growth was 100%.

Turning to `OC(CBr)c1ccnc2ccccc12` (centres undefined), the growth is 105%.

`CCCNCC(=O)Nc1ccc(C(=O)OC(C)(C)CC)cc1`: the growth is 104%.

As to `CC(=O)c1cc2c(o1)C(=O)c1ccccc1C2=O`, the growth was -71.8% (active).

With `CS(=O)(=O)c1ccc(-c2[nH]c3ccc(F)cc3c2/C=N/NC(N)=S)cc1`, the growth was 3.52% (active).

Turning to `CC(C)c1ccc(C(=O)OC(=O)c2ccc(C(C)C)cc2)cc1`, the growth was 96.3%.

With `N=C(N)c1ccc(-c2ccc(-c3ccc(Cl)c(Cl)c3)o2)nc1`, the growth is -78.1% (active).

As for `N#C/C=C(\c1ccc([N+](=O)[O-])cc1)n1nnc2cc(Cl)c(Cl)cc21`, the growth was -8.66% (active).

In the case of `CS(=O)(=O)c1ccc(-c2nc3cc(Cl)ccc3n2CC(=O)NO)cc1`, the growth is 101%.

As to `CC(=O)Nc1cccc(C2=CC(c3ccc(C)cc3)n3ncnc3N2)c1` (centres undefined), the growth was 107%.

For `CCn1c(Sc2nnc(NC(=O)CCN3CCCC3)s2)nc2c1c(=O)n(C)c(=O)n2C`, the growth is 112%.

Regarding `N#Cc1c(NC(=O)c2cccc(C(F)(F)F)c2)sc2c1CCC(=O)C2`, the growth is 3.47% (active).

`CC(C)(C)c1ccc(C(=O)Nc2sc3c(c2C(N)=O)CCC(=O)C3)cc1`: the growth was -10.7% (active).

With `CCOC(=O)c1c(C)nc2c(c1N)/C(=C/c1cc(OC)c(OC)c(OC)c1)C(=O)N2c1ccc(OC)cc1`, the growth is 48.5%.

Turning to `Nc1nc(Nc2ccc(Cl)cc2)nn1S(=O)(=O)c1ccc(-c2ccc(F)cc2)cc1`, the growth is 70.9%.

With `CCNCCNc1cc(-c2ccc(C(F)(F)F)cc2)c(C#N)c2nc3cc(Cl)c(Cl)cc3n12`, the growth is -71.6% (active).

Regarding `C=CCN1C(=O)[C@]2(SC1=S)[C@H](c1cccc(Cl)c1)CN(C)[C@]21C(=O)NC2C=CC(Cl)=C[C@H]21` (some centres undefined), the growth is 55.3%.

In the case of `O=C(/C=C/C12c3ccccc3C(c3ccccc31)C1C(=O)N(c3ccccc3)C(=O)C12)c1ccccc1` (centres undefined), the growth was -41.3% (active).

As for `O=S(=O)(Nc1ccsc1-c1nc(-c2ccccc2)no1)c1cc(Cl)cc(Cl)c1`, the growth is 100%.

`CNC1(C#N)CCN(Cc2ccccc2)CC1`: the growth is 108%.

Take `COc1cc2cc(Oc3ccc(NC(=O)Nc4cc(C(F)(F)F)cc(C(F)(F)F)c4)cc3)c(C)nc2cc1OCCN1CCCCC1`: the growth is -78% (active).

Turning to `CC(C)n1nc(C#Cc2cccc3cc(-c4cccc(C(F)(F)F)c4)ncc23)c2c(N)ncnc21`, the growth is 48.9%.

In the case of `N[C@@H]1CCC[C@H]1NCCCCN1C(=O)c2cccc3cccc(c23)C1=O`, the growth was 59.8%.

Consider `CCN(CC)CCOC(=O)N1c2ccccc2Sc2ccccc21`, for which the growth was 103%.

(Values after PubChem BioAssay (NCI).)
